# Assay results from PubChem BioAssay AID1619 (SRMLSC, 2009).
# About 830 (0.38%) of roughly 220,000 compounds were called active. The list is a sample of the results. Potency and affinity values are given separately. Values without a mark were called inactive.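 The calls were made as follows: active = compound inhibiting the enzyme by more than half at any dose during confirmatory dose-response retesting; inconclusive = strong single-dose inhibitors picked by rank but not retested; inactive = the rest.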
# Target: Leucine aminopeptidase (Plasmodium falciparum (isolate 3D7)) (UniProt Q8IL11)
# Experiment: P. falciparum M17LAP inhibitors, primary screen, biochemical, fluorogenic H-Leu-NHMec substrate, 1536-well (AID 1619);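 also: plate controls were full reaction with DMSO carrier for no effect and no enzyme background for full effect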
# Details: recombinant M17LAP, H-Leu-NHMec fluorogenic kinetic assay; at 30 µM; stronger effect = higher value
# Sequence of Leucine aminopeptidase (Plasmodium falciparum (isolate 3D7)) (Q8IL11 whole entry, looked up): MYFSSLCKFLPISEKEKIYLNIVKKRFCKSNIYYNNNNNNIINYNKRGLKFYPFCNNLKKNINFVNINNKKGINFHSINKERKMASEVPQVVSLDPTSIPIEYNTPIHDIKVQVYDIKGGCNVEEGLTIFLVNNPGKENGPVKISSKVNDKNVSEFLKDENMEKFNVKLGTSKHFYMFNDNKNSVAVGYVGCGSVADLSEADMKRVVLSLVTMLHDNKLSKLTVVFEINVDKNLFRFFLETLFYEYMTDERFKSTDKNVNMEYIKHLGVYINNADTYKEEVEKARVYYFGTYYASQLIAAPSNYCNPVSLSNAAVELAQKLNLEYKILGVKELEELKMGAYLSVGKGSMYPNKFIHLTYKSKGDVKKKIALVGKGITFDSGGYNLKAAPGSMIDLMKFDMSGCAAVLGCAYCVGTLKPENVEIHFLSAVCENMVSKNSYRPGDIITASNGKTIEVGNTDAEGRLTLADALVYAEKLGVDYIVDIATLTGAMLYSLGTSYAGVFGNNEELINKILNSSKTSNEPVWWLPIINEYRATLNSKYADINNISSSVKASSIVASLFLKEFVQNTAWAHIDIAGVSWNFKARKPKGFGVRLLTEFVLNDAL
row,SMILES,inhibition [%]
1,Cc1ccnc(SCC(=O)N2CCCc3ccccc32)n1,-6.82
2,O=S(=O)(Nc1cccc2c1CCCC2)c1cccc(C(F)(F)F)c1,-8.32
3,COc1ccc([N+](=O)[O-])cc1NC(=O)Cc1ccc(Cl)cc1,8.59
4,COc1cc([N+](=O)[O-])ccc1NC(=O)Cc1ccc(C)cc1,-2.2
5,Cc1ccccc1NC(=O)CSc1nnc(-c2ccco2)c(-c2ccco2)n1,42.7
6,CC(=O)c1ccc(NC(=O)CSc2nnc(-c3ccco3)c(-c3ccco3)n2)cc1,22.5
7,Cc1ccc(NC(=O)CSc2nnc(-c3ccco3)c(-c3ccco3)n2)cc1,53.2
8,Cc1cccc(NC(=O)CSc2nnc(-c3ccco3)o2)c1C,0.69
9,CC1CN(Cc2nnc(-c3ccccc3)o2)CC(C)O1 (configuration not stated),3.22
10,Cc1c(NC(=O)CN2C(=O)c3cccc4cccc2c34)c(=O)n(-c2ccccc2)n1C,29.2
11,COc1cccc(CNC(=O)C2CCC(CNc3c(N4CCC(C)CC4)c(=O)c3=O)CC2)c1 (configuration not stated),-8.13
12,O=C(CCc1ccccc1)NNC(=S)Nc1ccc(F)cc1,5.08
13,CC(C)(C)Sc1ccc(/C=N/O)cc1[N+](=O)[O-],-1.67
14,N=C1/C(=C/c2cccs2)C(=O)N=C2SN=C(SCc3ccccc3)N12,14.2
15,CC(C)CSC1=NSC2=NC(=O)/C(=C\c3cccs3)C(=N)N12,9.74
16,O=C(CN1CCc2ccccc2C1)N1CCN(S(=O)(=O)c2ccccc2)CC1,7.42
17,CCOc1ccc2nc(NC(=O)C(NS(=O)(=O)c3cccc4nsnc34)C(C)C)sc2c1 (configuration not stated),-8.83
18,CC1(C)Cc2sc3c(=O)[nH]c(=S)[nH]c3c2CO1,6.75
19,CCCSc1nc2c3c(sc2c(=O)[nH]1)CC(C)(CC)OC3 (configuration not stated),-0.94
20,COC(=O)c1c(NC(=O)/C=C/C(=O)O)sc(C)c1-c1ccc(C)cc1,14.7
21,CCOC(=O)c1c(NC(=O)/C=C/C(=O)O)sc(C)c1-c1ccc(C)c(C)c1,8.96
22,COCCNc1nc2nonc2nc1N1C[C@H]2CC[C@H]1C2,8.08
23,COc1ccc(N2CCN(CCCNC(=O)C3(S(=O)(=O)c4ccc(Cl)cc4)CC3)CC2)cc1,16
24,COc1cc(NC(=O)CN2CCN(Cc3ccc4c(c3)OCO4)CC2)cc(OC)c1,19.9
25,O=C(NNC(=O)C1CC=CCC1C(=O)O)c1ccc(Cl)cc1 (configuration not stated),7.35

row,SMILES,inhibition [%]
1,Cc1ccc(NC(=O)C2CCCCC2C(=O)O)cc1Cl (configuration not stated),77.4
2,O=C(Nc1ccc2c(c1)CCC2)C1CCCO1 (configuration not stated),6.84
3,O=C(O)C1CCCCC1C(=O)Nc1ccc(Cl)cc1 (configuration not stated),54.6
4,Cc1ccc(NC(=O)C2CCCCC2C(=O)O)cc1C (configuration not stated),16.6
5,Cc1onc(-c2ccccc2Cl)c1C(=O)Nc1ccccc1C(=O)NC(C)C,9.44
6,COc1cc(C(=O)NC(C)c2cnn(-c3ccccc3C)c2C)cc(OC)c1OC (configuration not stated),5.89
7,COC(=O)c1c(NC(=O)CSc2ncnc3[nH]ncc23)sc2c1CCC2,33
8,CN(C)S(=O)(=O)c1cccc(CSc2cccc[n+]2[O-])c1,-1.76
9,Cc1ccc2cc(CCNC(=O)C(=O)c3c[nH]c4ccccc34)c(=O)[nH]c2c1,-4.94
10,COC(=O)c1cc(Cl)c(NC(=O)c2cc3ccccc3o2)cc1OC,-2.34
11,O=C(c1ccc(Br)cc1)c1cc(-c2ccccn2)c(N2CCOCC2)s1,5.58
12,Cc1csc2c(SCC(=O)NNS(=O)(=O)c3cccc(C(F)(F)F)c3)ncnc12,-12.4
13,CC1(OC(=O)C2CCCC2)C(=O)C=C2C=C(c3ccsc3)N(c3ccccc3)C=C2C1=O (configuration not stated),-5.77
14,O=C(OCCN1C(=O)c2ccccc2C1=O)c1ccco1,15.3
15,CCN1CCN(Cc2ccc(NC(=O)Nc3ccccc3)cc2)CC1,50.7
16,CCN1CCN(Cc2ccc(NC(=O)Nc3ccccc3OC)cc2)CC1,-5.76
17,Cc1ccc(NC(=O)Nc2ccc(C(=O)N3CCOCC3)cc2)cc1,41
18,COc1ccc(NC(=O)Nc2ccc(C(=O)N3CCOCC3)cc2)c(OC)c1,-5.93
19,CC(=O)Nc1cccc(C(=O)/C=C/c2ccco2)c1,17.6
20,O=C(O)c1ccccc1/C=N/N1CCN(C2c3ccccc3-c3ccccc32)CC1,-1.62
21,Brc1ccc(C2=Nn3c(nnc3-c3n[nH]c4c3CCC4)SC2)cc1,6.03
22,CCn1c(O)c(N=N)c2ccccc21,12.4
23,O=C(N/N=C/c1coc2ccccc2c1=O)c1ccccc1,11.9
24,O=C(N/N=C/c1coc2ccccc2c1=O)c1cc(O)cc(O)c1,29.1
25,Cc1c(C(=O)N2CCCC2)sc(NC(=O)c2cccc(Cl)c2)c1C#N,18.9

row,SMILES,inhibition [%]
1,O=C(CSc1ccccc1C(=O)O)NCc1ccco1,16.5
2,O=C(CSc1ccccc1C(=O)O)NCc1ccccc1,17.3
3,O=C(CSc1ncccn1)NCc1ccc(F)cc1,2.25
4,O=C(COC(=O)c1cccnc1Cl)NCCC1=CCCCC1,3.53
5,O=C(COC(=O)c1cccnc1SCC(=O)NCc1ccccc1)NCc1ccccc1,5.78
6,Cc1ccc(SCC(=O)NCCC2=CCCCC2)cc1,-5.26
7,Cc1cccc2cc(C(c3nnnn3Cc3ccccc3)N3CCN(c4ccccc4)CC3)c(=O)[nH]c12 (configuration not stated),2.86
8,COc1ccc(N2C(=O)CC(SCCc3nc4ccccc4[nH]3)C2=O)cc1 (configuration not stated),5.58
9,CC1=C(C(=O)NCc2ccccc2)C(c2cccs2)n2ncnc2N1 (configuration not stated),-3.95
10,O=C(NNC(=S)Nc1ccccc1)Nc1ccccc1,9.53
11,N#C/C(=C/c1ccc(N2CCOCC2)o1)C(=O)Nc1ccccc1,11.7
12,N#C/C(=C\c1ccc(N2CCOCC2)o1)C(=O)NCCc1ccccc1,10.1
13,N#C/C(=C\c1ccc(N2CCOCC2)o1)C(=O)NC1CCCCC1,48.6
14,N#C/C(=C\c1ccc(N2CCOCC2)o1)C(=O)NCC1CCCO1 (configuration not stated),51
15,N#C/C(=C\c1ccc(N2CCOCC2)o1)C(=O)Nc1ccc(O)cc1,43.7
16,COCCNC(=O)/C(C#N)=C/c1ccc(C)o1,23.4
17,CCN1CCN(Cc2ccc(NC(=O)c3cc(NC(=O)C4=NN(c5ccccc5)C(=O)C4)cc(OC)c3)cc2C(F)(F)F)CC1,6.5
18,CCn1c(SCC(=O)OCc2ccccc2)nnc1-c1ccco1,4.57
19,CCOC(=O)COc1ccccc1/C=C1/NC(=O)NC1=O,-4.69
20,CCOC(=O)c1c(C)[nH]c(C(=O)OCC(=O)Nc2ccc(OCC)cc2)c1C,-8.26
21,COc1ccc(C(C)C)cc1S(=O)(=O)n1ccnc1C,-18.1
22,COC1=Cc2c(ccc3ccc(=O)oc23)OC1(C)C,-5.99
23,CC(Sc1nc(-c2ccccc2)cc(=O)[nH]1)C(=O)O (configuration not stated),22.4
24,CCC(Sc1nc(-c2ccccc2)cc(=O)[nH]1)C(=O)O (configuration not stated),10
25,COc1cccc(CNC(=O)CN2C(=O)CSc3ccc(S(=O)(=O)N4CCCC4)cc32)c1,1.2

row,SMILES,inhibition [%]
1,COc1ccc(C(=O)NCC(=O)OCC(=O)Nc2c(C)n(C)n(-c3ccccc3)c2=O)cc1,5.29
2,c1ccc(COc2ccccc2CNc2nn[nH]n2)cc1,6.74
3,COc1ccc(CNc2nn[nH]n2)cc1OC,26.5
4,COc1ccc(/C=N/NC(=S)N[C@H]2CC3CCC2C3)cc1 (some centres not stated),3.46
5,COc1ccc(C(=O)Nc2nc3cc(OC)c(OC)cc3c(=O)[nH]2)cc1,0.22
6,CC1CCC2(CC1)NC(=O)N(CC(=O)N1CCN(S(=O)(=O)c3ccccc3)CC1)C2=O (configuration not stated),5.42
7,CS(=O)(=O)CCC(C(=O)N1CCOCC1)N1C(=O)c2cc(Cl)c(Cl)cc2C1=O (configuration not stated),6.46
8,Cc1cccc(Nc2ncnc3ccc(Br)cc23)c1,5.43
9,COc1cccc(Nc2ncnc3ccccc23)c1,13.6
10,Cc1cccc(Nc2ncnc3ccccc23)c1,19.2
11,COc1cccc(Nc2ncnc3c2cnn3C)c1,16.4
12,CCN1C(=O)/C(=C\c2nc3ccccc3c(=O)n2-c2ccccc2)c2ccccc21,-3.98
13,CCOC(=O)c1cnc2c(C)c(Cl)ccc2c1Nc1ccc(S(=O)(=O)Nc2ncccn2)cc1,-6.24
14,CC(=O)NC(O)C(=O)c1ccco1 (configuration not stated),3.51
15,C=CCn1c(SCC(=O)Nc2c(C)cccc2C)nnc1-c1ccncc1,-1.77
16,COc1ccc(C(=O)COC(=O)C2CCC(=O)N2)cc1 (configuration not stated),-3.64
17,Cc1ccc2nc(SCCC(=O)O)cc(C)c2c1,43.9
18,Cc1cc(C)nc(Nc2n[nH]c(-c3ccccc3Br)n2)n1,-2.55
19,Nc1nc(-c2ccccc2Br)cs1,-3.14
20,CC(C)CC(C(=O)O)N1C(=O)[C@@H]2[C@H](C1=O)[C@@H]1C[C@H]2C(Br)C1Br (some centres not stated),42.5
21,Cc1[nH]n(-c2ncc(-c3ccccc3)s2)c(=O)c1C(c1ccc(Br)cc1)C(C#N)C#N (configuration not stated),6.12
22,Cc1[nH]n(-c2ncc(-c3ccccc3)s2)c(=O)c1C(c1ccc(Cl)cc1)C(C#N)C#N (configuration not stated),21.9
